According to the antibiotic and cytotoxicity screens of Wong et al. (2023):
Screen size: about 39,000 compounds; about 3,300 (8.5%) were called active. The entries come from a sample that favours actives as a whole.

System: HepG2
Assay: cytotoxicity call (relative viability < 0.9)
Settings: 10 µM

Structure (SMILES) | cytotoxicity call
Cc1cc(N)c2ccccc2[n+]1CCCCCCCCCC[n+]1c(C)cc(N)c2ccccc21.[Cl-].[Cl-] | active
C=CCNC(=O)[C@H]1[C@@H]2C(=O)O[C@@H](c3ccccc3)[C@@H](c3ccccc3)N2[C@@H](c2ccc(O)cc2)[C@]12C(=O)N(C(=O)OCCOC)c1ccc(C#CC3(O)CCCCCC3)cc12 | inactive
C[C@@H]1CN([C@@H](C)CO)C(=O)Cc2cc(NC(=O)C3CCCCC3)ccc2O[C@@H]1CN(C)S(C)(=O)=O | inactive
C[C@H]1CCCCO[C@@H](CN(C)CC2CCCCC2)[C@@H](C)CN([C@@H](C)CO)C(=O)c2cc(NC(=O)Nc3cccc4ccccc34)ccc2O1 | active
C[C@H]1CN([C@@H](C)CO)C(=O)c2cc(NC(=O)Cn3cnnn3)ccc2O[C@@H]1CN(C)Cc1ccc(C(=O)Nc2ccccc2N)cc1 | inactive
CN(C)c1ccc(O)c2c1C[C@@H]1C[C@@H]3[C@@H](N(C)C)C(=O)C(C(N)=O)=C(O)[C@]3(O)C(=O)[C@H]1C2=O | inactive
NC(=O)c1ccc([N+](=O)[O-])cc1Cl | inactive
COc1ccc([C@H]2C/C=C\C[C@H](c3cccc(Cl)c3)NC(=O)[C@@H](c3ccccc3)CC(=O)N2)c(OC)c1 | inactive
CCN(CC)CCNC(=O)c1cc(Br)c(N)cc1OC | inactive
C[C@@H]1CN([C@H](C)CO)C(=O)Cc2cc(NC(=O)CCN3CCOCC3)ccc2O[C@H]1CN(C)S(=O)(=O)c1ccccc1 | inactive
C[C@H]1CN([C@@H](C)CO)S(=O)(=O)c2ccc(-c3cccc(C#N)c3)cc2O[C@H]1CN(C)C(=O)c1ccncc1 | inactive
C[C@@H]1CCCCO[C@@H](CN(C)CC2CCCCC2)[C@@H](C)CN([C@@H](C)CO)C(=O)c2cc(NC(=O)C3CCCCC3)ccc2O1 | active
CCCN(C)C[C@@H]1OCCCC[C@@H](C)Oc2ccc(NC(=O)Nc3c(C)noc3C)cc2C(=O)N([C@H](C)CO)C[C@@H]1C | inactive
C[C@H]1CN([C@@H](C)CO)C(=O)c2cc(NS(=O)(=O)c3cccs3)ccc2O[C@H]1CN(C)Cc1ccncc1 | inactive
C[C@@H]1CCCCO[C@H](CN(C)Cc2ccc(C(F)(F)F)cc2)[C@H](C)CN([C@@H](C)CO)C(=O)c2cc(NC(=O)Cc3ccccc3)ccc2O1 | inactive
O=C(CCCCCCC(=O)Nc1ccc([C@H]2O[C@@H](CSc3ccncc3)C[C@H](c3ccccc3)O2)cc1)NO | inactive
C[C@@H]1CN([C@@H](C)CO)C(=O)Cc2cc(NC(=O)Cn3cnnn3)ccc2O[C@@H]1CN(C)Cc1ccc(Oc2ccccc2)cc1 | inactive
CCCSc1nc(N[C@@H]2C[C@H]2c2ccc(F)c(F)c2)c2nnn([C@@H]3C[C@H](OCCO)[C@@H](O)[C@H]3O)c2n1 | inactive
Cn1c(=O)c(=O)n(C)c2cc(S(=O)(=O)CCC(=O)NCc3ccccc3)ccc21 | inactive
CO[C@@H](CN(C)S(=O)(=O)c1cccc(Cl)c1)[C@H](C)CN([C@@H](C)CO)S(=O)(=O)c1ccc(Cl)cc1 | inactive
C[C@H]1CN([C@@H](C)CO)C(=O)Cc2cc(NC(=O)C3CC3)ccc2O[C@H]1CN(C)S(=O)(=O)c1ccc(Cl)cc1 | active
CN1CCN(C(=O)C[C@H]2CC[C@H]3[C@H](COc4ccc(NC(=O)C5CCCCC5)cc4C(=O)N3C)O2)CC1 | inactive

Structure (SMILES) | cytotoxicity call
Cc1ccc(S(=O)(=O)Nc2ccc3c(c2)CC(=O)N([C@@H](C)CO)C[C@H](C)[C@H](CN(C)S(=O)(=O)c2cccs2)O3)cc1 | inactive
C[C@@H]1CCCCO[C@H](CN(C)Cc2ccc3c(c2)OCO3)[C@H](C)CN([C@@H](C)CO)C(=O)c2cc(NC(=O)Cc3ccccc3)ccc2O1 | inactive
C[C@@H]1CN([C@@H](C)CO)C(=O)c2cccc(NS(C)(=O)=O)c2O[C@@H]1CN(C)S(=O)(=O)c1ccc(Cl)cc1 | inactive
CN(C(=O)CN(CCO)CC(=O)N(C)C(C)(C)Cc1ccccc1)C(C)(C)Cc1ccccc1 | active
Cc1cn([C@H]2C[C@H](O)[C@@H](CO)O2)c(=O)[nH]c1=O | inactive
C[C@@H]1CCCCO[C@@H](CN(C)Cc2ccncc2)[C@H](C)CN([C@@H](C)CO)C(=O)c2cc(NC(=O)C3CCCCC3)ccc2O1 | inactive
C[C@@H]1CCCCO[C@@H](CN(C)S(=O)(=O)c2ccc(Cl)cc2)[C@@H](C)CN([C@H](C)CO)C(=O)c2cc(NC(=O)NC3CCCCC3)ccc2O1 | inactive
O=C(/C=C/c1ccc(O)c(O)c1)O[C@@H]1C[C@](O)(C(=O)O)C[C@@H](OC(=O)/C=C/c2ccc(O)c(O)c2)[C@H]1O | inactive
COc1ccc(NC(=O)Nc2cccc3c2O[C@@H](CN(C)CC2CCCCC2)[C@@H](C)CN([C@@H](C)CO)C3=O)cc1 | inactive
C[C@H](CO)N1C[C@H](C)[C@@H](CN(C)C(=O)Nc2ccc(C(F)(F)F)cc2)OCCCC[C@H](C)Oc2ccc(NS(C)(=O)=O)cc2C1=O | inactive
COc1ccc(S(=O)(=O)Nc2cccc3c2O[C@H](CN(C)C(=O)Nc2cccc4ccccc24)[C@H](C)CN([C@H](C)CO)C3=O)cc1 | inactive
COc1ccc(CN(C)C[C@H]2OCCCC[C@H](C)Oc3ccc(NC(=O)Nc4cccc5ccccc45)cc3C(=O)N([C@H](C)CO)C[C@H]2C)cc1 | inactive
C[C@H](CO)N1C[C@H](C)[C@H](CN(C)Cc2ccc(Oc3ccccc3)cc2)Oc2ccc(NC(=O)C3CC3)cc2CC1=O | inactive
C[C@H](CO)N1C[C@H](C)[C@H](CN(C)Cc2ccc(Oc3ccccc3)cc2)Oc2ccc(NC(=O)CCCN(C)C)cc2C1=O | active
COc1cccc(-c2cnc3c(c2)C(=O)N([C@H](C)CO)C[C@H](C)[C@H](CN(C)S(=O)(=O)c2cccc(F)c2)O3)c1 | inactive
CC(=O)N1[C@H](CO)[C@@H](c2ccccc2)[C@H]1CNC(=O)CN1CCOCC1 | inactive
C[C@H](CO)N1C[C@H](C)[C@H](CN(C)Cc2ccc(F)cc2)Oc2ncc(C#Cc3cccnc3)cc2C1=O | active
C[C@@H]1CN([C@H](C)CO)C(=O)c2cc(NC(=O)c3ccncc3)ccc2O[C@@H]1CN(C)Cc1ccc2c(c1)OCO2 | inactive
C[C@@H]1CCCCO[C@H](CN(C)S(=O)(=O)c2ccc(Cl)cc2)[C@@H](C)CN([C@H](C)CO)C(=O)c2cc(NC(=O)c3ccccc3)ccc2O1 | inactive
C[C@H](CO)N1C[C@H](C)[C@@H](CN(C)C(=O)Nc2ccc(F)cc2)Oc2c(NC(=O)c3ccc(-c4nccs4)cc3)cccc2C1=O | inactive
CCOC(=O)N(C)C[C@H]1OCc2cnnn2CCCC(=O)N([C@@H](C)CO)C[C@H]1C | inactive
COc1ccc(NC(=O)Nc2cccc3c2O[C@@H](CN(C)Cc2ccc(-c4ccccc4)cc2)[C@@H](C)CN([C@H](C)CO)C3=O)cc1 | inactive

Structure (SMILES) | cytotoxicity call
O=C1NC(=O)C(c2cnc3ccccn23)=C1c1cn2c3c(cc(F)cc13)CN(C(=O)N1CCCCC1)CC2 | active
COc1ccc(CN(C)C[C@H]2OCCCC[C@@H](C)Oc3ccc(NS(=O)(=O)c4ccc(OC)cc4)cc3C(=O)N([C@@H](C)CO)C[C@@H]2C)cc1 | inactive
COc1ccc(S(=O)(=O)N(C)C[C@@H]2Oc3ccc(NC(=O)NC(C)C)cc3CC(=O)N([C@@H](C)CO)C[C@H]2C)cc1 | inactive
C[C@H]1CCCCO[C@@H](CN(C)C(=O)NC2CCCCC2)[C@@H](C)CN([C@@H](C)CO)C(=O)c2cc(NC(=O)NC3CCCCC3)ccc2O1 | inactive
Cc1noc(C)c1S(=O)(=O)Nc1cccc2c1O[C@@H](CN(C)S(=O)(=O)c1cn(C)cn1)[C@@H](C)CN([C@H](C)CO)C2=O | inactive
C[C@@H]1CN([C@@H](C)CO)S(=O)(=O)c2ccc(C#Cc3ccccc3)cc2O[C@H]1CN(C)S(C)(=O)=O | inactive
NC[C@H](c1ccccc1Cl)N1CCOCC1 | inactive
O=C(C[C@H]1CC[C@@H]2[C@H](COC[C@H](O)CN2C(=O)Nc2ccc(Cl)c(Cl)c2)O1)NCc1ccncc1 | inactive
Cc1ccc(S(=O)(=O)N(C)C[C@H]2Oc3c(NS(=O)(=O)c4cccs4)cccc3C(=O)N([C@H](C)CO)C[C@@H]2C)cc1 | inactive
C[C@@H]1CN([C@H](C)CO)C(=O)c2cccc(NC(=O)Nc3ccc(C(F)(F)F)cc3)c2O[C@@H]1CN(C)C(=O)Nc1ccc(F)cc1 | inactive
O=C(O)c1cnns1 | inactive
O=C(C[C@@H]1CC[C@H]2[C@@H](COC[C@@H](O)CN2C(=O)c2ccccc2F)O1)N1CCN(c2ccccc2)CC1 | inactive
O=C1c2ccccc2[C@@]2(Cc3ccccc3N(Cc3ccccc3)C2=O)[C@H](c2ccc(CO)cc2)N1Cc1ccccc1C(F)(F)F | inactive
C[C@@H]1CN([C@@H](C)CO)C(=O)c2cc(NS(=O)(=O)c3cccs3)ccc2O[C@@H](C)CCCCO[C@@H]1CN(C)CC1CCCCC1 | inactive
COc1ccc(S(=O)(=O)N(C)C[C@H]2Oc3c(NC(=O)Nc4cccc5ccccc45)cccc3C(=O)N([C@H](C)CO)C[C@H]2C)cc1 | inactive
C[C@H](CO)N1C[C@H](C)[C@H](CN(C)S(=O)(=O)c2cccc(F)c2)Oc2ncc(C#Cc3cccc(F)c3)cc2C1=O | inactive
C[C@@H]1CN([C@@H](C)CO)S(=O)(=O)c2ccc(C#Cc3ccncc3)cc2O[C@H]1CN(C)C(=O)C1CCC1 | active
CCCCN(CCCC)CC[C@@H](O)c1cc2c(Cl)cc(Cl)cc2c2cc(C(F)(F)F)ccc12 | inactive
CC(C)NC(=O)N(C)C[C@@H]1Oc2ccc(NC(=O)CCN3CCOCC3)cc2C(=O)N([C@@H](C)CO)C[C@@H]1C | inactive
C[C@@H]1CCCCO[C@@H](CN(C)S(=O)(=O)c2ccc(Cl)cc2)[C@H](C)CN([C@H](C)CO)C(=O)c2cc(NC(=O)Nc3ccc(C(F)(F)F)cc3)ccc2O1 | inactive
C[C@H]1CN([C@@H](C)CO)C(=O)Cc2cc(NC(=O)Nc3cccc4ccccc34)ccc2O[C@H]1CN(C)Cc1ccc(Oc2ccccc2)cc1 | active
